About 8,800 targets were measured; listed, in parts, are those with a hit and a random draw of the rest. About 0.5% of all pairs of compound and target were hits. Values without a mark were called inactive.

Sequence of UniProt Q9NX02 (Q9NX02 whole entry, looked up): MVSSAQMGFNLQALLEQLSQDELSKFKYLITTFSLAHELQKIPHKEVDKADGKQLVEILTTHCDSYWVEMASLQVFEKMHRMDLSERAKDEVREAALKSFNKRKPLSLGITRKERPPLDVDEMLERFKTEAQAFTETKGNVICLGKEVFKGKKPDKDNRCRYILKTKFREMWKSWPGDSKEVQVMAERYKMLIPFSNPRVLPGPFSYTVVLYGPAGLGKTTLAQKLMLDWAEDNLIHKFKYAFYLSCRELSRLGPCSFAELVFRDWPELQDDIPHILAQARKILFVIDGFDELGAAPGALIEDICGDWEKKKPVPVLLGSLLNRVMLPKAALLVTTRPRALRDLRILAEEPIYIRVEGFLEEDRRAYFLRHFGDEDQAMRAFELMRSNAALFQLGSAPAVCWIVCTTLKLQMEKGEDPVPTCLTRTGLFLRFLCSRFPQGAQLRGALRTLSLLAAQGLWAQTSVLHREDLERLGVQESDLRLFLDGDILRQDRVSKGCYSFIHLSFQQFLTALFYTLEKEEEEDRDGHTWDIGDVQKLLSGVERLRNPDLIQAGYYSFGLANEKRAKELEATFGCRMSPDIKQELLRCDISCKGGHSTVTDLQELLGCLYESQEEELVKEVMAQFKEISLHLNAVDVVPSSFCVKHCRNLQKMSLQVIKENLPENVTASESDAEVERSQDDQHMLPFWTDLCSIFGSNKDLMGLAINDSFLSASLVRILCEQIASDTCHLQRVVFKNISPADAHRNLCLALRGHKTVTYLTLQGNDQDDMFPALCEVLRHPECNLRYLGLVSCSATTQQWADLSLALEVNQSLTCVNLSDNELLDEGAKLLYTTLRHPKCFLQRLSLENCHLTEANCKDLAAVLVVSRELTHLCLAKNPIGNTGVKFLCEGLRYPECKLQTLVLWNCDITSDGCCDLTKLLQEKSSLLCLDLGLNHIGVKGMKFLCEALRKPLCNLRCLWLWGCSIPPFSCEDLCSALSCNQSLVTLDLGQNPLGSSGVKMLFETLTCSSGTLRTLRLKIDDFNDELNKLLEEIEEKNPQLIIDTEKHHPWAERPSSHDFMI
Sequence of UniProt Q9BZD4 (Q9BZD4 whole entry, looked up): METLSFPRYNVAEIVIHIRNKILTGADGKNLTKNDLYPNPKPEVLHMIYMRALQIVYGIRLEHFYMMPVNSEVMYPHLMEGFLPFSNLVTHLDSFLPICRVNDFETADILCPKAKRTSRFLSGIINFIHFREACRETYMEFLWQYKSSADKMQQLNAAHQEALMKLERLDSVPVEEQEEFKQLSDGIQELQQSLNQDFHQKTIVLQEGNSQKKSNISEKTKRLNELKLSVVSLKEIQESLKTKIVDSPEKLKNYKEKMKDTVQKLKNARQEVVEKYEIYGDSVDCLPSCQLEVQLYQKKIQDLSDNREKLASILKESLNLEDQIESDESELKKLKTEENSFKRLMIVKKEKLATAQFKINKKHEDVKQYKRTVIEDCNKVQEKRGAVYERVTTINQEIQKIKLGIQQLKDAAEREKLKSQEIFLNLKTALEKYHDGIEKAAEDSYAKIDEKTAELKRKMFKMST
Sequence of UniProt Q8TAT6 (Q8TAT6 whole entry, looked up): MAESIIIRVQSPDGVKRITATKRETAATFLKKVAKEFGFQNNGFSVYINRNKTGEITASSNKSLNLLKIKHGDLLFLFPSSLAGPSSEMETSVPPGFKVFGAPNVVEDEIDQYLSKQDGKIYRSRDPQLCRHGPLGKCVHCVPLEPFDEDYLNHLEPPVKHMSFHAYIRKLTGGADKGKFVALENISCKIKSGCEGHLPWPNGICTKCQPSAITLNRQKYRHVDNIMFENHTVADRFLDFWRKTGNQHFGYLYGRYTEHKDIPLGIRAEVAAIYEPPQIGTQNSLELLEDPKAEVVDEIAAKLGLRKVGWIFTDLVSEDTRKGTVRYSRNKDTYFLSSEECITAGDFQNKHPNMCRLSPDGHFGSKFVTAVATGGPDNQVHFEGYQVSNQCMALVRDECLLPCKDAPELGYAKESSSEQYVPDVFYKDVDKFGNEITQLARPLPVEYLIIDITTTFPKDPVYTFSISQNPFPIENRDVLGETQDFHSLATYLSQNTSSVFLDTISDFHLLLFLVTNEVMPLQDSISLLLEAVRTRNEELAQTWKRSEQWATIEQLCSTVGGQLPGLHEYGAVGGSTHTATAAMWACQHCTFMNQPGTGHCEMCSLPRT
Sequence of UniProt Q6GQQ9 (Q6GQQ9 whole entry, looked up): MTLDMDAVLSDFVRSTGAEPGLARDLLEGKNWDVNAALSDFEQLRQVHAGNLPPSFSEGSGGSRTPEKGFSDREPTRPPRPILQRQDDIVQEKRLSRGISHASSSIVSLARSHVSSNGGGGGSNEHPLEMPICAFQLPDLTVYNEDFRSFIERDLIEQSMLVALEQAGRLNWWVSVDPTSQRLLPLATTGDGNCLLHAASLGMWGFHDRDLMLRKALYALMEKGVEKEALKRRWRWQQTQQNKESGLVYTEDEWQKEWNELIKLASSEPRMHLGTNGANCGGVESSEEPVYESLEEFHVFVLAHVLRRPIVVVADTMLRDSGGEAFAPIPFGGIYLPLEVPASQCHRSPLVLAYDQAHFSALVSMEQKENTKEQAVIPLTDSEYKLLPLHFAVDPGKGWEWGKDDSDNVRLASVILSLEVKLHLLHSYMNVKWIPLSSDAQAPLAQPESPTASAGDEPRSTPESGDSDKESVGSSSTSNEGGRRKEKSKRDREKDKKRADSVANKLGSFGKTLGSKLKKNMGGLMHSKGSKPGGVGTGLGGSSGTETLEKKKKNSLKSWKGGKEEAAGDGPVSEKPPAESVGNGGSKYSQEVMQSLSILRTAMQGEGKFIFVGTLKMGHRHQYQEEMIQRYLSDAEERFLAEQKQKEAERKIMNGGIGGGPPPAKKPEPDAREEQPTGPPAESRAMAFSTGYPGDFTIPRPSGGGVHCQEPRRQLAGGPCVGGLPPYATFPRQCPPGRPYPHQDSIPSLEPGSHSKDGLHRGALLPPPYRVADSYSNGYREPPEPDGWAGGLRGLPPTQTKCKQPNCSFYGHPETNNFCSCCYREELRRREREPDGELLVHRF
Sequence of UniProt O95644 (O95644 whole entry, looked up): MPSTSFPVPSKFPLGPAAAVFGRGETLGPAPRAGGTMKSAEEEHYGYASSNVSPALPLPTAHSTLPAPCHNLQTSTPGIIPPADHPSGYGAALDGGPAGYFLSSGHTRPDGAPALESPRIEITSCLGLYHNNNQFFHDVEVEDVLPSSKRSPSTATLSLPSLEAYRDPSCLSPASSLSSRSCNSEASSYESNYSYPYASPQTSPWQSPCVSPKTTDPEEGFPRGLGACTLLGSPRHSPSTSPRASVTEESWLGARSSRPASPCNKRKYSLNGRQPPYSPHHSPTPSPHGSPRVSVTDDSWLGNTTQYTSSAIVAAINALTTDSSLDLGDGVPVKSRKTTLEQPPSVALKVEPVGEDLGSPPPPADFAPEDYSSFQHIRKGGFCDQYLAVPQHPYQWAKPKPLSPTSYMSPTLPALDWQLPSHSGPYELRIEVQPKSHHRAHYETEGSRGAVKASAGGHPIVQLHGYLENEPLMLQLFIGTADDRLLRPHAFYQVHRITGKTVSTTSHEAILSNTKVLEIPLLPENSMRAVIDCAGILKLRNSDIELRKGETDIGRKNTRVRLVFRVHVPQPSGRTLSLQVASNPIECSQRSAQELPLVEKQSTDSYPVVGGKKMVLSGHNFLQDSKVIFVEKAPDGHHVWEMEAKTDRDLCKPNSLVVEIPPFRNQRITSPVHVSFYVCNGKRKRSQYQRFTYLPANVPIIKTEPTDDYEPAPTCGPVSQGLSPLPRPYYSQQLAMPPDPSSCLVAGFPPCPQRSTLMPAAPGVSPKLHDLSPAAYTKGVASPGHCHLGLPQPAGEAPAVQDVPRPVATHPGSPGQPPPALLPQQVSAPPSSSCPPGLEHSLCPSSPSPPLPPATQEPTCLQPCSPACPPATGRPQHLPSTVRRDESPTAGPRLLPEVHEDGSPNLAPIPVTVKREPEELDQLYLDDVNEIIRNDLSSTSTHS
Sequence of UniProt Q9ULX3 (Q9ULX3 whole entry, looked up): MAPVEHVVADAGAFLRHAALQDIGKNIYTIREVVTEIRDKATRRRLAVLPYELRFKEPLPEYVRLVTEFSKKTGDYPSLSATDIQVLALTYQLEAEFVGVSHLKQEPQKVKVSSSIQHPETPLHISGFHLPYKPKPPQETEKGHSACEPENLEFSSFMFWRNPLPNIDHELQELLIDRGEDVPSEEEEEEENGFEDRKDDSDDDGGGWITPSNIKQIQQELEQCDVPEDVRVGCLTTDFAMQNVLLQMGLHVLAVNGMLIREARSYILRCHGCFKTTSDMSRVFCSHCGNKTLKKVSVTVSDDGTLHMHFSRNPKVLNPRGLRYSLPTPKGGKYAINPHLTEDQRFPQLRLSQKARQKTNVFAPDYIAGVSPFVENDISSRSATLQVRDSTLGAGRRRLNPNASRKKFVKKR
Sequence of UniProt Q9BYG3 (Q9BYG3 whole entry, looked up): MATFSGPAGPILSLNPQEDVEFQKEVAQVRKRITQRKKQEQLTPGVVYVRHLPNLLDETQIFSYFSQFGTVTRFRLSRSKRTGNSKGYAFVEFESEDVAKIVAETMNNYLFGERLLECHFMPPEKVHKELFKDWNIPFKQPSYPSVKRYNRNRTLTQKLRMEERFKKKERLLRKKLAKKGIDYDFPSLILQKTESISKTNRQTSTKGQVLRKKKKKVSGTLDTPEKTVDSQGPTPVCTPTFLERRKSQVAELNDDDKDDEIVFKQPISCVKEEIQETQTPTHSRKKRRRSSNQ
Sequence of UniProt Q9Y6C9 (Q9Y6C9 whole entry, looked up): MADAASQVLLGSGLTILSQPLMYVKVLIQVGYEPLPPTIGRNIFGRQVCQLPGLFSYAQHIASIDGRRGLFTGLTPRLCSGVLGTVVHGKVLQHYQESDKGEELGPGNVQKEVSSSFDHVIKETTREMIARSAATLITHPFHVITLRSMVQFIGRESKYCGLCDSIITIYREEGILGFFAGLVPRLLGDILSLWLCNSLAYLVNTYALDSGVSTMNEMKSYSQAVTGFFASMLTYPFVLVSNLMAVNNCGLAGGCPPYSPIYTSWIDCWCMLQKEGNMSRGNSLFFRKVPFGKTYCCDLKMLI

Compound in one experiment: CC(C)C1=C2N=C(C=C(N2N=C1)NCC3=CC=CC=C3)NCCCCCCN
The experiment in a line: log2 fold change, soluble protein after heating vs DMSO (PISA); higher = thermal stabilisation; K562 lysate, 10 uM; active = over 0.2 and 3.5 SD of the protein, either way, in both replicates (recomputed). A digest of the protocol:
(§1)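 Following dounce homogenisation of K562 pellets in PBS pH 7.4 with 1 mM MgCl2, crude extract at 1 mg/mL protein was incubated for 30 min with 10 μM compound. Aliquots were then heated for 3 min over 48°C-58°C and pooled, NP-40 was added to 0.5% at 4°C, and soluble protein was recovered as the supernatant at 21,000xg for 90 min. Channel-sum-equalised TMTpro 16plex LC-MS/MS quantified this protein. Each value, from duplicates, is a log-two fold change in thermal stability relative to solvent controls.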
Take NUP93 (UniProt Q8N1F7): the log2 fold change was 0.
Still for that read-out and setting: to PANK4 (UniProt Q9NVE7) belongs 0.036; to NIPSNAP3A (UniProt Q9UFN0), 0.029; to OSBP2 (UniProt Q969R2), -0.223.
On the same count and under the same terms, to MTCH2 (UniProt Q9Y6C9) belongs 0.044; to NUP160 (UniProt Q12769), -0.021.
On to NEK7 (UniProt Q8TDX7), for which the log2 fold change was 0.034.
Take NLRP2 (UniProt Q9NX02): the log2 fold change is -0.008.
Still for that read-out and setting: to NUMB (UniProt P49757) belongs 0.003; to NEK9 (UniProt Q8TD19), 0.01; to MSH6 (UniProt P52701), 0.027.
Take NIFK (UniProt Q9BYG3): the log2 fold change was -0.001.
On the same count and under the same terms, to OGFOD2 (UniProt Q6N063) belongs -0.125; to NFATC1 (UniProt O95644), -0.038.
Same read-out and setting: with NFIC (UniProt P08651) the figure was 0.235.
OARD1 (UniProt Q9Y530): the log2 fold change was -0.01.
For the target NOB1 (UniProt Q9ULX3), the log2 fold change was 0.013.
On to NARS2 (UniProt Q96I59), for which the log2 fold change is -0.001.
Turning to NUP188 (UniProt Q5SRE5), the log2 fold change is -0.028.
On the same count and under the same terms, with NFKBIE (UniProt O00221) the figure was -0.05.
The same measure, in the same setting: to NNT (UniProt Q13423) belongs -0.05; to ORC5 (UniProt O43913), 0.022; to MYO1D (UniProt O94832), 0.018.
For the target OTUD7B (UniProt Q6GQQ9), the log2 fold change is -0.034.
Still for that read-out and setting: with NUF2 (UniProt Q9BZD4) the figure was -0.001; with PBK (UniProt Q96KB5), 0.029; with NUDT4 (UniProt Q9NZJ9), -0.012.
Still for that read-out and setting: with MYD88 isoform 6 (UniProt Q99836) the figure was 0.024; with MRPL53 (UniProt Q96EL3), 0.016; with MTMR6 (UniProt Q9Y217), 0.043.
Same read-out and setting: with NELFCD (UniProt Q8IXH7) the figure was 0.009; with NPLOC4 isoform 2 (UniProt Q8TAT6), 0.027.
In the case of NCOR2 (UniProt C9J0Q5), the log2 fold change was -0.034.
Same read-out and setting: with NUDT5 (UniProt Q9UKK9) the figure was -0.047.
NMT1 (UniProt P30419): the log2 fold change is 0.022.
The same measure, in the same setting: to PARD3 (UniProt Q8TEW0) belongs 0.001.

Compound in the next experiment: CC1=C(C(CC(=O)N1)C2=CC=C(C=C2)C(F)(F)F)C(=O)NC3=C(C=C4C(=C3)C=NN4)F
Described as above. A digest of the protocol: as §1
On to NUP93 (UniProt Q8N1F7), for which the log2 fold change is 0.027.
PANK4 (UniProt Q9NVE7): the log2 fold change was -0.01.
Consider NIPSNAP3A (UniProt Q9UFN0), for which the log2 fold change was 0.023.
As to OSBP2 (UniProt Q969R2), the log2 fold change was -0.006.
The same measure, in the same setting: to MTCH2 (UniProt Q9Y6C9) belongs -0.019.
With NUP160 (UniProt Q12769), the log2 fold change is 0.01.
On the same count and under the same terms, to NEK7 (UniProt Q8TDX7) belongs -0.015.
As for NLRP2 (UniProt Q9NX02), the log2 fold change was 0.007.
Same read-out and setting: to NUMB (UniProt P49757) belongs -0.007.
NEK9 (UniProt Q8TD19): the log2 fold change was 0.006.
On the same count and under the same terms, to MSH6 (UniProt P52701) belongs -0.01.
Still for that read-out and setting: to NIFK (UniProt Q9BYG3) belongs 0.016; to OGFOD2 (UniProt Q6N063), -0.023.
On to NFATC1 (UniProt O95644), for which the log2 fold change was 0.031.
Turning to NFIC (UniProt P08651), the log2 fold change was -0.038.
Still for that read-out and setting: to OARD1 (UniProt Q9Y530) belongs -0.027.
Turning to NOB1 (UniProt Q9ULX3), the log2 fold change was -0.001.
The same measure, in the same setting: to NARS2 (UniProt Q96I59) belongs 0.017.
In the case of NUP188 (UniProt Q5SRE5), the log2 fold change was -0.005.
Take NFKBIE (UniProt O00221): the log2 fold change is 0.015.
On the same count and under the same terms, with NNT (UniProt Q13423) the figure was -0.011; with ORC5 (UniProt O43913), -0.027.
Regarding MYO1D (UniProt O94832), the log2 fold change was -0.021.
On the same count and under the same terms, with OTUD7B (UniProt Q6GQQ9) the figure was -0.011.
For the target NUF2 (UniProt Q9BZD4), the log2 fold change was 0.018.
Same read-out and setting: with PBK (UniProt Q96KB5) the figure was -0.008; with NUDT4 (UniProt Q9NZJ9), 0.017; with MYD88 isoform 6 (UniProt Q99836), 0.002.
Turning to MRPL53 (UniProt Q96EL3), the log2 fold change is -0.047.
On the same count and under the same terms, to MTMR6 (UniProt Q9Y217) belongs -0.044; to NELFCD (UniProt Q8IXH7), 0.007; to NPLOC4 isoform 2 (UniProt Q8TAT6), -0.005.
The same measure, in the same setting: to NCOR2 (UniProt C9J0Q5) belongs 0.046; to NUDT5 (UniProt Q9UKK9), -0.007; to NMT1 (UniProt P30419), -0.011.
On the same count and under the same terms, to PARD3 (UniProt Q8TEW0) belongs 0.011.

(Values after the supplement of paper PMC10849652.)
